# Values joined by “and” are separate entries in the source; they are usually repeats but may differ in a detail not shown here. Equal entries are not always repeated. Active and inactive are the calls of the source.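 The calls were made as follows, unless noted: active = compounds whose cell count with miR-34 switched on is under 0.7 times the count with it off; inactive = the rest.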
# Columns and labels:
# [1] = Wnt pathway potentiators raising nuclear beta-catenin – imaging, WNT3A-conditioned medium, mouse C2C12, NPC library, primary screen (AID 1117326; in the data active = nuclear beta-catenin stimulation mostly above about 4.2%, no sharp cut-off; inactive = mostly below about 10%); settings: stronger effect = higher value
# [2] = stimulators of insulin release from INS-1E, primary screen, cell-based, 5 mM glucose, NPC library (AID 1117329;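 active = compound raises insulin release from rat beta cells at 5 mM glucose, no numeric limit stated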); settings: rat INS-1E insulin secretion, at 10 µM, stronger effect = higher value
# [3] = growth inhibition of GSK3B-pretreated HCT116 cells – cell-based, CellTiter-Glo, 0.2 to 20 µM (AID 1117336;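 active = compounds lowering colon cancer cell viability after pretreatment blocking the GSK3B kinase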); settings: HCT116 viability after GSK3B inhibitor, at 20 µM, stronger effect = higher value
# [4] = inhibition of endothelial tube formation, primary screen, imaging, VEGF stimulated, CD31 staining, tube area, NPC library (AID 1117340;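 active = compound that reduces growth-factor-driven endothelial tube area in a mixed cell culture, no cutoff stated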); settings: VEGF-stimulated ADSC/ECFC co-culture, at 10 µM, stronger effect = higher value
# [5] = GLP1 release stimulators, primary, NCI-H716, NPC library (AID 1117341;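 active = compound raises GLP1 secretion from the human gut endocrine cells, with no numeric limit stated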); settings: NCI-H716 cells, at 10 µM, stronger effect = higher value
# [6] = HCT116 colon cancer cell growth inhibition, primary screen, CellTiter-Glo luminescence, NPC library (AID 1117342;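 active = compounds that lower survival of HCT116 colon cancer cells in the luminescence readout, no numeric limit stated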); settings: at 20 µM (top of the series)
# [7] = reduced SW480 viability measured with CellTiter-Glo, NPC library, primary (AID 1117343;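 active = compounds that lower viability of the colon cancer cells in the luminescence readout, with no numeric limit stated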); settings: CellTiter-Glo luminescence; at 20 µM (top of the series) unless noted
# [8] = NPC library primary testing for decreased DLD-1 cell viability via CellTiter-Glo (AID 1117346;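 active = compounds that lower survival of DLD-1 colon cancer cells in the luminescence readout, no cutoff given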); settings: DLD-1 viability, CellTiter-Glo luminescence; at 20 µM (top of the series)
# [9] = EMT-state selective cytotoxicity in co-culture – imaging, PC-3E GFP, TEM4-18 mCherry, primary screen (AID 1345086;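 active = compounds killing one labelled cell type while sparing the other, by normalised counts and ratio limits, not self-fluorescent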;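 as to all read-outs here: cells exposed to compound for 72 h before imaging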;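 as to red/green cell ratio (normalised): normalised mesenchymal count divided by normalised epithelial count so high means epithelial killing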); settings: PC-3E GFP / TEM4-18 mCherry co-culture, imaging cell counts, at 1 µM; for red/green cell ratio (normalised): actives lie on both sides, counts scaled to control wells, 1 = unselective
# [10] = viability loss with induced miR-34 in A549 – imaging, A549 dox-inducible miR-34, nuclei and caspase counts, primary screen (AID 1347080); settings: A549 miR-34 inducible, Hoechst nuclei count, 48 h
# [11] = MELAS cybrid and Rieske KO viability enhancers – cell-based, MELAS cybrids, Rieske KO mouse fibroblasts, CellTiter-Glo, primary screen (AID 1508586;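 active = mean z-score across replicates of 1.96 or higher in either the MELAS or the Rieske mutant cell line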;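 also: z relative to plate mean and SD of compound and empty wells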); settings: low glucose
# [12] = biological target: NAD(+) hydrolase SARM1 (Homo sapiens) (UniProt Q6SZW1); assay: blocking NAD cleavage by SARM1 SAM-TIR – cell lysate, NAD-Glo luminescence (AID 1508614;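 active = compound whose remaining NAD level is above about 45 nM, limit read from the data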;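 also: higher remaining NAD means stronger inhibition of SARM1 NADase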); settings: SAM-TIR HEK293T lysate NADase, at 1 µM, stronger effect = higher value
# [13] = growth inhibition, single agent or in combination, cell-based, chromothripsis tumors, cisplatin or BGB combos (AID 1671449; in the data active = inhibition above about 80%;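 also: cells exposed for 96 hours; 0% = vehicle DMSO and 100% = killing by high DMSO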); settings: LFS_MB_P medulloblastoma cells
# [14] = growth inhibition, single agent and combos, cell-based, chromothripsis tumors, cisplatin or BGB combos (AID 1671450; in the data active = inhibition above about 80%;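 also: cells exposed to compound for four days; 0% = vehicle DMSO and 100% = cell killing by high DMSO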); settings: HDN33 neuroblastoma cells, stronger effect = higher value
# [15] = growth inhibition, single agents and combos, ICB984, cell-based, cisplatin or BGB combos, synergistic combos for chromothripsis tumors (AID 1671451; call rule not given here;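 also: cells exposed for 96 hours before readout; 0% = vehicle DMSO and 100% = killing by high DMSO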); settings: ICB984 medulloblastoma cells, drug combinations, stronger effect = higher value
# [16] = growth inhibition, single agents and combos, HTB85, cell-based, BGB or cisplatin IC20 combos, synergistic combos for chromothripsis tumors (AID 1671453; in the data active = inhibition above about 80%;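 also: cells exposed for 96 hours before readout; 0% = vehicle DMSO and 100% = high DMSO killing control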); settings: HTB85 osteosarcoma cells, drug combinations, stronger effect = higher value
# [17] = growth inhibition, MDA-MB-436, cell-based, BGB or cisplatin combos, synergistic combos for chromothripsis tumors (AID 1671458; call rule not given here;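 also: cells exposed for 96 hours; 0% = vehicle DMSO and 100% = killing by high DMSO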); settings: MDA-MB-436 breast carcinoma growth inhibition, drug combinations, stronger effect = higher value
# [18] = compounds altering viability of human ES cells (AID 493140; call rule not given here;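 also: cells exposed to compounds for four days before counting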); settings: human embryonic stem cell survival screen; stronger effect = higher value
# [19] = P. berghei load reduction in hepatocytes – cell-based, HepG2, luciferase luminescence, HepG2 viability, primary screen (AID 624349; in the data active = parasite load remaining mostly below about 12%, no sharp cut-off; inactive = mostly above about 10%;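 also: 100% = mean of DMSO negative control wells on the same plate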); settings: P. berghei liver stage in HepG2, luciferase luminescence, concentration not given here; parasite load remaining: stronger effect = lower value; viability: measured here: HepG2 viability without parasites
# [20] = measured here: epithelial PC-3E GFP cell survival
# [21] = measured here: mesenchymal TEM4-18 mCherry cell survival
# [22] = stronger effect = lower value, cell number ratio, induced over uninduced
# [23] = measured here: relative caspase fold change +Dox/-Dox
# [24] = measured here: total cells with miR-34 induction, stronger effect = lower value
# [25] = measured here: total cells without miR-34 induction
# [26] = MELAS cybrid survival, CellTiter-Glo 48 h, stronger effect = higher value
# [27] = Rieske KO mouse fibroblast survival, CellTiter-Glo 72 h
# Sequence of NAD(+) hydrolase SARM1 (Homo sapiens) (Q6SZW1 whole entry, looked up): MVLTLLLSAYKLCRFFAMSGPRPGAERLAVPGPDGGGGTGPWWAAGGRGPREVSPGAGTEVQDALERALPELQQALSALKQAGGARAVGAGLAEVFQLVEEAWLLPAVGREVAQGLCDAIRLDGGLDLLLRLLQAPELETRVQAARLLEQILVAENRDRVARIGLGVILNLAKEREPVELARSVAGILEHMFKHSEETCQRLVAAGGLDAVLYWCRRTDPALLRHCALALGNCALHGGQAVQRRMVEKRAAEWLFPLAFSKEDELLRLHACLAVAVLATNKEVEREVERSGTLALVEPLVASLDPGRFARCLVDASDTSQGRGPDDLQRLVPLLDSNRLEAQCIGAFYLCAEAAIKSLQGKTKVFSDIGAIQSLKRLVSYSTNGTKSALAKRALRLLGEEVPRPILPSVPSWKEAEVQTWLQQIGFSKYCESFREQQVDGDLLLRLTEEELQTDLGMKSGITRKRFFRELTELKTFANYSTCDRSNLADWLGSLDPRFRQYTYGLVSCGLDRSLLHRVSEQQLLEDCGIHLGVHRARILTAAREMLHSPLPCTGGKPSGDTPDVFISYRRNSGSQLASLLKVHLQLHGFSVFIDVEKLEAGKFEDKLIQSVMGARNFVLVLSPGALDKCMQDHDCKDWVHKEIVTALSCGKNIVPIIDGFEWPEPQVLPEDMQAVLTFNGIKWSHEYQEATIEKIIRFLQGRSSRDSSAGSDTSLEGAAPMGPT
structure (smiles),measurement,setting,value
O=c1cc[nH]c(=O)[nH]1,nuclear beta-catenin stimulation,[1]; at 10 µM,2.3% (inactive)
same,nuclear beta-catenin stimulation,"[1]; stimulation, at 2 µM",0.3%
same,insulin secretion stimulation,[2],0% (inactive)
same,viability decrease,[3],0.75% (inactive)
same,tube area decrease,[4],-14.5% (inactive)
same,GLP1 secretion stimulation,[5],-2.6% (inactive)
same,inhibition of viability,[6],1% (inactive)
same,viability decrease (inhibition),[7],8% (inactive)
same,viability decrease (inhibition),[8],3.55% (inactive)
same,red/green cell ratio (normalised),[9],1.11 (inactive)
same,normalised cell number,[9]; [20],1.05
same,normalised cell number,[9]; [21],1.16
same,fold change,[10]; [22],0.956 (inactive) and 0.943 (inactive)
same,fold change,[10]; [23],0.736 and 0.726
same,cell count,[10]; [24],8740 and 8670
same,cell count,[10]; [25],9140 and 9190
same,z-score,[11]; [26],-0.276 (inactive)
same,z-score,[11]; [27],-0.187
same,remaining NAD,[12],10 nM (inactive)
same,inhibition,"[13]; at 0.5 µM, stronger effect = higher value",-22.6% (inactive)
same,inhibition,"[13]; measured here: combination with BGB IC20, at 0.005 µM",-16.6%
same,inhibition,"[13]; measured here: combination with BGB IC40, at 0.005 µM",-38.5%
same,inhibition,"[13]; measured here: combination with BGB IC40, at 0.05 µM",-9.29%
same,inhibition,"[13]; measured here: combination with cisplatin, at 0.5 µM, stronger effect = higher value",-28.9%
same,inhibition,"[13]; measured here: combination with cisplatin, at 5 µM, stronger effect = higher value",-19.9%
same,inhibition,"[14]; BGB combo, at 5 µM",-47.9%
same,inhibition,[14]; at 0.5 µM,-41.6% (inactive)
same,inhibition,"[14]; cisplatin combo, at 5 µM",-56.4%
same,inhibition,"[14]; measured here: with BGB IC20 combination, at 0.5 µM",-36.5%
same,inhibition,"[14]; measured here: with cisplatin IC20 combination, at 0.5 µM",-23.5%
same,inhibition,"[14]; single agent, at 5 µM",-52%
same,inhibition,"[15]; BGB IC20 combo, at 0.005 µM",-14.6%
same,inhibition,"[15]; BGB IC40 combo, at 0.005 µM",-47.1%
same,inhibition,"[15]; BGB IC40 combo, at 0.05 µM",-28.5%
same,inhibition,[15]; at 0.5 µM,-27% (inactive)
same,inhibition,"[15]; cisplatin combo, at 0.05 µM",-28.5%
same,inhibition,"[15]; cisplatin combo, at 0.5 µM",-48.6%
same,inhibition,"[15]; cisplatin combo, at 5 µM",-27.5%
same,inhibition,"[15]; measured here: 5 uM single agent, at 5 µM",-5.8%
same,inhibition,[16]; at 0.5 µM,-37.5% (inactive)
same,inhibition,"[16]; measured here: with BGB IC20, at 0.5 µM",-69.8%
same,inhibition,"[16]; measured here: with BGB IC20, at 5 µM",-35.2%
same,inhibition,"[16]; measured here: with cisplatin IC20, at 0.5 µM",-26.2%
same,inhibition,"[16]; measured here: with cisplatin IC20, at 5 µM",-33.2%
same,inhibition,"[16]; single agent, at 5 µM",-19.7%
same,inhibition,[17]; at 0.5 µM,-27.5% (inactive)
same,inhibition,"[17]; measured here: BGB combination, at 0.5 µM",-30.5%
same,inhibition,"[17]; measured here: BGB combination, at 5 µM",-26.1%
same,inhibition,"[17]; measured here: cisplatin combination, at 0.5 µM",-40.8%
same,inhibition,"[17]; measured here: cisplatin combination, at 5 µM",-24%
CC1CC(OC(=O)c2ccccc2O)CC(C)(C)C1 (stereo unspecified),survival,[18],6 (inactive)
same,parasite load remaining,[19],86.4% (inactive) and 63% (inactive)
same,viability,[19],75.8% and 101%
same,nuclear beta-catenin stimulation,[1]; at 10 µM,1.8% (inactive)
same,nuclear beta-catenin stimulation,"[1]; stimulation, at 2 µM",-0.1%
same,insulin secretion stimulation,[2],0% (inactive)
same,viability decrease,[3],-63.6% (inactive)
same,tube area decrease,[4],4.9% (inactive)
same,GLP1 secretion stimulation,[5],-7.6% (inactive)
same,inhibition of viability,[6],9.33% (inactive)
same,viability decrease (inhibition),[7],6% (inactive)
same,viability decrease (inhibition),[8],-0.4% (inactive)
same,red/green cell ratio (normalised),[9],1.12 (inactive)
same,normalised cell number,[9]; [20],1.37
same,normalised cell number,[9]; [21],1.53
same,fold change,[10]; [22],0.96 (inactive) and 0.853 (inactive)
same,fold change,[10]; [23],0.489 and 3.24
same,cell count,[10]; [24],9060 and 10300
same,cell count,[10]; [25],9440 and 12000
same,z-score,[11]; [26],-0.66 (inactive)
same,z-score,[11]; [27],-0.623
same,remaining NAD,[12],10 nM (inactive)
COc1ccc(O)cc1,nuclear beta-catenin stimulation,[1]; at 10 µM,1.7% (inactive)
same,nuclear beta-catenin stimulation,"[1]; stimulation, at 2 µM",0.5%
same,insulin secretion stimulation,[2],-1.8% (inactive)
same,viability decrease,[3],12.9% (inactive)
same,tube area decrease,[4],18.7% (inactive)
same,GLP1 secretion stimulation,[5],-0.4% (inactive)
same,inhibition of viability,[6],-4.9% (inactive)
same,viability decrease (inhibition),[7],88.2% (active)
same,viability decrease (inhibition),[8],27.4% (inactive)
same,red/green cell ratio (normalised),[9],1.14 (inactive)
same,normalised cell number,[9]; [20],1.04
same,normalised cell number,[9]; [21],1.18
same,fold change,[10]; [22],0.919 (inactive) and 0.917 (inactive)
same,fold change,[10]; [23],0.877 and 0.265
same,cell count,[10]; [24],7700 and 8110
same,cell count,[10]; [25],8370 and 8840
same,z-score,[11]; [26],-0.189 (inactive)
same,z-score,[11]; [27],-0.254
same,remaining NAD,[12],10 nM (inactive)
CN(C(=O)CN(CCO)CC(=O)N(C)C(C)(C)Cc1ccccc1)C(C)(C)Cc1ccccc1,survival,[18],8.83 (inactive)
same,nuclear beta-catenin stimulation,[1]; at 10 µM,9.4% (inactive)
same,nuclear beta-catenin stimulation,"[1]; stimulation, at 2 µM",3.2%
same,insulin secretion stimulation,[2],1.4% (inactive)
same,viability decrease,[3],-33.9% (inactive)
same,tube area decrease,[4],2.2% (inactive)
same,GLP1 secretion stimulation,[5],107% (active)
same,inhibition of viability,[6],59.3% (active)
same,viability decrease (inhibition),[7],124% (active)
same,viability decrease (inhibition),[8],104% (active)
same,red/green cell ratio (normalised),[9],1.14 (inactive)
same,normalised cell number,[9]; [20],1.13
same,normalised cell number,[9]; [21],1.29
same,fold change,[10]; [22],0.876 (inactive) and 0.908 (inactive)
same,fold change,[10]; [23],1.3 and 4.08
same,cell count,[10]; [24],7940 and 11300
same,cell count,[10]; [25],9070 and 12400
same,z-score,[11]; [26],0.165 (inactive)
same,z-score,[11]; [27],-0.15
same,remaining NAD,[12],10 nM (inactive)

# From PubChem BioAssay
